# Screening data (PubChem BioAssay)
# An excerpt weighted towards active compounds, which were near 8.1% of everything screened.
# NOMO-1 viab – STK33 inhibitor candidate reducing NOMO-1 cell viability | NOMO-1 AML viability, CellTiter-Glo luminescence, 72 h | 37,000 tested, 7.5% active | AID 2330 | inhibition, % (no concentration beside the values); in the data active means inhibition above about 80%; inconclusive means no clear call, values can overlap the other calls
# Shh pathway inh – Sonic Hedgehog pathway inhibition | Shh-LIGHT2 Gli-luciferase reporter, 30 h | inhibition, % (concentration not given with the values) | 22,000 tested, 2.1% active | AID 2313;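 active means mean inhibition across valid replicates above about 65%, limit read from the data; inconclusive means mean under the limit, yet half or more replicates past it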;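 further: pathway switched on by Shh-conditioned medium diluted 1 in 25 in low serum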
# MITF inh – blocks MITF activity; TRPM1 promoter luciferase, luminescence, 24 h; inhibition, % (test concentration not listed); 37,000 tested, 0.28% active; in the data active means inhibition above about 85%; inconclusive means no clear call, values can overlap the other calls; inactive means below about 68%;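 further: human melanocyte line stably carrying TRPM1 promoter luciferase reporter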
# Starred values were filed as active, the others as inactive; ? = inconclusive; / = not tested or not shown.
SMILES,NOMO-1 viab,Shh pathway inh,MITF inh
C[C@@H]1CN([C@H](C)CO)C(=O)c2cccc(NC(=O)c3nc4ccccc4s3)c2O[C@H]1CN(C)Cc1ccc(C(=O)O)cc1,11,-17,5
Cc1cc(Br)ccc1NC(=O)CN(C)S(=O)(=O)c1ccc(Cl)cc1,-4,/,-22
CCOC(=O)c1nonc1N,-16,-7,-12
O=C(Nc1ccc(S(=O)(=O)Nc2ncccn2)cc1)C1CCC1,-11,/,-7
CCOC(=O)C1CCCCN1Cc1ccc(OC)c(O)c1 (centres undefined),25,/,0
C[C@@H]1CN([C@H](C)CO)C(=O)Cc2cc(NC(=O)CCN3CCOCC3)ccc2O[C@@H]1CN(C)C(=O)Nc1ccccc1,-11,24,-2
C[C@H]1CN([C@@H](C)CO)C(=O)Cc2cc(NC(=O)Cc3ccccc3)ccc2O[C@@H]1CN(C)Cc1ccc(-c2ccccc2)cc1,43,-1,15
CC(C)Cc1nc(SC(C)C(=O)Nc2ccc(Cl)cc2)n[nH]1 (centres undefined),32,/,6
CCOC(=O)c1cnc(N2CCOCC2)nc1N,13,-81,-10
O=C(Nc1ccc(NC(=O)c2ccccc2O)cc1)c1ccc(Cl)cc1,-17,97*,-11
CCN(CCS(=O)(=O)c1ccc(C)cc1)C(=O)c1ccc(-c2cc(C(F)(F)F)nn2C)s1,-3,13,12
CC1(C)CC[C@]2(C(=O)O[C@@H]3O[C@H](CO)[C@@H](O)[C@H](O)[C@H]3O)CC[C@]3(C)C(=CCC4[C@@]5(C)CC[C@H](O[C@@H]6O[C@H](C(=O)O)[C@@H](O)[C@H](O)[C@H]6O)C(C)(C)C5CC[C@]43C)C2C1 (some centres undefined),115*,38,20
Cc1noc(C)c1S(=O)(=O)Nc1ccc2c(c1)CC(=O)N([C@H](C)CO)C[C@@H](C)[C@@H](CN(C)C(=O)Nc1ccccc1)O2,-2,-22,-12
O=C1C[C@H](c2ccccc2)Oc2c(Cc3ccccc3O)c(O)cc(O)c21,18,-25,92*
C[C@H](CO)N1C[C@H](C)[C@H](CN(C)S(=O)(=O)c2ccccc2)Oc2c(NC(=O)Nc3ccc(C(F)(F)F)cc3)cccc2C1=O,29,-30,0
Cc1ccc(S(=O)(=O)N(C)CC(=O)Nc2ccccc2[N+](=O)[O-])cc1,14,/,7
Cc1ccc(S(=O)(=O)/C(C#N)=C/Nc2cc(C(F)(F)F)cc(C(F)(F)F)c2)cc1,89*,101*,26
CCC(=O)N1CCN(c2ccc(Cl)cc2NC(=O)COc2ccc(Br)cc2)CC1,25,/,-11
C[C@@H]1CCCCO[C@H](CN(C)Cc2ccc(C(=O)Nc3ccccc3N)cc2)[C@@H](C)CN([C@H](C)CO)C(=O)c2cc(NS(=O)(=O)c3ccc(F)cc3)ccc2O1,128*,/,-9
Cc1noc(C)c1NC(=O)Nc1ccc2c(c1)CC(=O)N([C@H](C)CO)C[C@@H](C)[C@@H](CN(C)Cc1ccc(C(=O)Nc3ccccc3N)cc1)O2,22,/,0
CCN(CC)C(=S)CSc1nc(-c2ccccc2)cc(-c2ccco2)c1C#N,88*,-28,10
O=C(CSc1nnc(-c2ccccc2)n1-c1ccccc1)Nc1c(F)cc(F)cc1Br,1,/,31
C=C(C)C(=O)Nc1ccc(O)c(-c2nc3ccccc3[nH]2)c1,7,-3,-20
C[C@@H]1CN([C@H](C)CO)C(=O)c2cccc(NS(=O)(=O)c3ccccc3)c2O[C@@H]1CN(C)C(=O)Nc1ccc(C(F)(F)F)cc1,23,6,27
C[C@H]1CN([C@@H](C)CO)C(=O)c2cccc(N(C)C)c2O[C@H]1CN(C)Cc1ccc(C(=O)Nc2ccccc2N)cc1,126*,/,12
SMILES,NOMO-1 viab,Shh pathway inh,MITF inh
CC(C(=O)Nc1ccc(Oc2ccccc2)cc1)N(c1ccc(Cl)cc1)S(C)(=O)=O (centres undefined),28,/,37
C[C@@H]1CN([C@H](C)CO)C(=O)Cc2cc(NS(=O)(=O)c3ccccc3)ccc2O[C@H]1CN(C)C,-4,/,-15
CCOC(=O)C1=NNCC1C(=O)OCC (centres undefined),96*,/,13
COc1ccc(S(=O)(=O)Nc2ccc3c(c2)C(=O)N([C@H](C)CO)C[C@H](C)[C@H](CN(C)C(=O)Nc2ccc(C(F)(F)F)cc2)OCCCC[C@@H](C)O3)cc1,134*,-22,32
COc1cc([C@H]2Oc3c(OC)cc(/C=C/CO)cc3[C@H]2CO)ccc1OC1OC(CO)C(O)C(O)C1O (some centres undefined),/,22,/
Cc1ccc(S(=O)(=O)N(C)C[C@@H]2Oc3ccc(NC(=O)Nc4ccc(F)cc4)cc3CC(=O)N([C@H](C)CO)C[C@@H]2C)cc1,127*,38,47
CCOc1cc(C)c(Cl)cc1S(=O)(=O)n1cnc2ccccc21,23,/,-28
Cc1ccc(-c2nc3cc(Cl)cc(Cl)c3o2)cc1NC(=O)COc1ccc([N+](=O)[O-])cc1,-4,/,17
COC(=O)c1cccc(NC(=O)CN(c2ccc(I)cc2)S(C)(=O)=O)c1C,100*,/,-75
COc1cc(OC)c(OC)cc1CN1CCN(Cc2ccccn2)CC1,-2,/,-15
C[C@H](CO)N1C[C@H](C)[C@H](CN(C)Cc2ccc3c(c2)OCO3)Oc2ccc(NC(=O)Nc3ccc(C(F)(F)F)cc3)cc2C1=O,99*,8,1
CC1(C)CC[C@]2(C(=O)O[C@@H]3O[C@H](CO)[C@@H](O)[C@H](O)[C@H]3O)CC[C@]3(C)C(=CCC4[C@@]5(C)CC[C@H](O[C@@H]6O[C@H](C(=O)O)[C@@H](O[C@@H]7O[C@H](CO)[C@@H](O)[C@H](O)[C@H]7O)[C@H](O)[C@H]6O)C(C)(C)C5CC[C@]43C)C2C1 (some centres undefined),-4,7,10
CC(C)(C)c1ccc(C(=O)N2CCN(c3ccc([N+](=O)[O-])c(NCc4cccnc4)c3)CC2)cc1,111*,/,?
C[C@H](CO)N1C[C@H](C)[C@H](CN(C)Cc2ccc(Cl)c(Cl)c2)Oc2ccc(NS(=O)(=O)c3ccc(Cl)cc3)cc2CC1=O,102*,22,27
CCOC(=O)c1sc(SCc2ccccc2)c2c1-c1sccc1N(C)S2(=O)=O,-18,35,9
O=C(c1ccccc1NS(=O)(=O)c1ccccc1[N+](=O)[O-])N1CCOCC1,-18,/,-12
CCc1cccc(OCC(=O)Nc2cccc(-c3nnc(-c4ccccc4)o3)c2)c1,21,/,-31
C[C@@H]1CCCCO[C@@H](CN(C)Cc2ccc(C(F)(F)F)cc2)[C@@H](C)CN([C@H](C)CO)C(=O)c2cc(NC(=O)CCCCCC(=O)Nc3ccccc3N)ccc2O1,125*,/,53
CCCCCCC/C=C/C(=O)CCc1ccc(O)c(OC)c1,116*,-3,5
Cc1nnc(SCC(=O)Nc2cc(Cl)c(Cl)cc2Cl)s1,38,/,3
Cc1ccc(S(=O)(=O)Nc2ccc3c(c2)C(=O)N([C@H](C)CO)C[C@H](C)[C@H](CN(C)C(=O)CCC(F)(F)F)OCCCC[C@@H](C)O3)cc1,11,-32,-13
C[C@H](CO)N1C[C@H](C)[C@@H](CN(C)Cc2ccc(-c3ccccc3)cc2)Oc2ccc(NC(=O)Nc3ccc(C(F)(F)F)cc3)cc2C1=O,122*,3,9
C[C@H](CO)N1C[C@H](C)[C@H](CN(C)Cc2ccc(C(=O)Nc3ccccc3N)cc2)Oc2ccc(NC(=O)Cc3cn(C)c4ccccc34)cc2C1=O,102*,/,45
CCN(CC(=O)Nc1cccc(Cl)c1)S(=O)(=O)c1ccc(Br)cc1,11,/,10
Cc1cccc(NC(=O)c2ccccc2NC(=O)COc2ccccc2Cl)c1C,23,/,-13
